Among all 200,000 compounds or so, about 18,000 (9%) were called active. This excerpt belongs to a sample that is enriched for actives. Values without a mark were called inactive. No stated cut-off is given here; in the data, active means inhibition above about 50%; inactive means the rest.
Assay: antileishmanial activity against promastigotes – primary screen (AID 1063);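 further: promastigotes grown with compound for 44 hours at 28 °C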
Conditions: Leishmania major promastigotes, resazurin fluorescence viability; at 10 µM; stronger effect = higher value

Question: Which inhibition does the source give for `Cc1ccnc(SCC(N)=O)n1` here?
Answer: The inhibition was -7.56%.

Question: Which inhibition does the source give for `COc1ccc(-n2c(C)cc(C(=O)CN3C(=O)NC4(CCc5ccccc54)C3=O)c2C)cc1` (configuration not stated) here?
Answer: The inhibition was 98.6% (active).

Question: Which inhibition does the source give for `CC(=O)NC1=NN(C(C)=O)C(C)(c2ccc(Cl)s2)S1` (configuration not stated) here?
Answer: The inhibition was 37.2%.

Question: For `CCOC(=O)c1[nH]ncc1CN1CCCC(C(=O)c2ccc(OC)cc2C)C1` (configuration not stated), which inhibition is on record?
Answer: Its inhibition is 1.77%.

Question: For `Cc1ccc(C(=O)Nc2cccc3ncccc23)cc1[N+](=O)[O-]`, which inhibition is on record?
Answer: Its inhibition is 0.51%.

Question: With `COc1ccccc1N1CCN(C(=O)c2cc(-c3ccc(Cl)c(Cl)c3)on2)CC1` as the compound, how does the inhibition read?
Answer: The inhibition was -6.68%.

Question: For `CCOC(=O)C1=C(CN2CCCCCC2)NC(=O)NC1c1cccc([N+](=O)[O-])c1` (configuration not stated), which inhibition is on record?
Answer: The inhibition was 10.7%.

Question: With `O=C(N1CCCC1)C12CC3CC(C1)CC(C(=O)N1CCCC1)(C3)C2` as the compound, how does the inhibition read?
Answer: Its inhibition is -2.33%.

Question: With `O=C(NCc1ccccc1)C1CCCN(c2nc3ccsc3c(=O)s2)C1` (configuration not stated) as the compound, how does the inhibition read?
Answer: Its inhibition is -5.75%.

Question: For `COc1cccc(-n2c(SCC(=O)c3c[nH]c4ccccc34)nc3ccccc3c2=O)c1`, which inhibition is on record?
Answer: The inhibition was 92.9% (active).

Question: Which inhibition does the source give for `Nc1ccc(S(=O)(=O)Nc2nccc(/C=C/c3ccc(Br)s3)n2)cc1` here?
Answer: The inhibition was 1.78%.

Question: For `O=C(NCc1ccc(F)cc1)C(c1ccccc1)N(C(=O)c1csnn1)C1CC1` (configuration not stated), which inhibition is on record?
Answer: The inhibition was -1.88%.

Question: For `COc1ccc(Cc2nnc(SCC(=O)c3cccc([N+](=O)[O-])c3)n2C)cc1`, which inhibition is on record?
Answer: Its inhibition is 7.37%.

Question: Which inhibition does the source give for `O=C(NCc1ccncc1)C(=O)NCc1ccco1` here?
Answer: Its inhibition is -7.02%.

Question: With `NS(=O)(=O)c1ccc(NC(=O)COC(=O)c2ccc(Cl)nc2)cc1` as the compound, how does the inhibition read?
Answer: The inhibition was -7.52%.

Question: Which inhibition does the source give for `COCCNC(=S)N(Cc1cccnc1)Cc1ccc(OC)c(OC)c1` here?
Answer: Its inhibition is 1.16%.

Question: For `Cc1ccc(Cl)c(NC(=O)CN2CCN(C=O)CC2)c1`, which inhibition is on record?
Answer: Its inhibition is -1.88%.

Question: Which inhibition does the source give for `COc1ccc(CCNC(=O)CC2SC(=Nc3cc(C)cc(C)c3)NC2=O)cc1OC` (configuration not stated) here?
Answer: Its inhibition is 1.72%.

Question: With `O=[N+]([O-])c1c(NCCO)cc(Sc2nc3ccccc3s2)c2nonc12` as the compound, how does the inhibition read?
Answer: The inhibition was 61.2% (active).

Question: With `COc1ccc(N(CC(=O)NC2CCCC2)C(=O)CS(=O)CC(=O)Nc2ccc3c(c2)OCO3)cc1` (configuration not stated) as the compound, how does the inhibition read?
Answer: The inhibition was -10.1%.

Question: With `Cc1c(C=O)c2ccccc2n1CC(=O)O` as the compound, how does the inhibition read?
Answer: Its inhibition is -9.42%.

Question: With `Cc1cc(C(=O)COc2ccccc2[N+](=O)[O-])c(C)n1-c1cccc(S(=O)(=O)N2CCOCC2)c1` as the compound, how does the inhibition read?
Answer: Its inhibition is 98.9% (active).

Question: Which inhibition does the source give for `C/C(=N\Nc1nc(Nc2ccccc2)nc(N2CCOCC2)n1)c1cccs1` here?
Answer: The inhibition was 5.71%.

Question: For `CN(C)c1ccc(C2Nc3ccccc3C(=O)N2NS(=O)(=O)c2ccccc2)cc1` (configuration not stated), which inhibition is on record?
Answer: The inhibition was 3.72%.

Question: With `CCCCn1ccnc1C(=O)c1cccc(S(=O)(=O)N2c3ccccc3CC2C)c1` (configuration not stated) as the compound, how does the inhibition read?
Answer: The inhibition was 0.6%.

Question: For `COc1ccc(OC)c(C2C3=C(N=c4s/c(=C\c5cccc(O)c5)c(=O)n42)c2ccccc2CC3)c1` (configuration not stated), which inhibition is on record?
Answer: Its inhibition is 75.7% (active).

Question: Which inhibition does the source give for `O=C(C1CCCN1S(=O)(=O)c1ccc(Br)cc1)N1CCOCC1` (configuration not stated) here?
Answer: The inhibition was 1.18%.

Question: Which inhibition does the source give for `O=C(NNC(=O)c1ccc(Cl)cc1Cl)c1cccs1` here?
Answer: Its inhibition is -10.1%.

Question: With `COc1ccc(C(C(O)C(=O)c2c[nH]c3ccccc23)N2CCN(c3ccccc3)CC2)cc1` (configuration not stated) as the compound, how does the inhibition read?
Answer: Its inhibition is 60.7% (active).

Question: Which inhibition does the source give for `COc1ccc(C)cc1NC(=O)NCc1ccccn1` here?
Answer: Its inhibition is -9.22%.

Question: With `COc1ccc(C2C(C(=O)Nc3ccccc3OC)=C(C)Nc3nnnn32)c(OC)c1` (configuration not stated) as the compound, how does the inhibition read?
Answer: Its inhibition is 15.1%.

Question: Which inhibition does the source give for `Cc1ccsc1C(=O)N/N=C/c1ccc([N+](=O)[O-])cc1` here?
Answer: The inhibition was -8.42%.

Question: With `CCOC(=O)C(NC(C)=O)C(=O)Nc1ccc(OC)cc1` (configuration not stated) as the compound, how does the inhibition read?
Answer: Its inhibition is -2%.

Question: For `COc1ccccc1C(=O)C(O)c1ccccc1OC` (configuration not stated), which inhibition is on record?
Answer: Its inhibition is 1.96%.

Question: For `CC(OC(=O)CN1C(=O)C2CCCCC2C1=O)C(=O)Nc1ncc(Cl)cc1Cl` (configuration not stated), which inhibition is on record?
Answer: Its inhibition is -6.88%.

Question: For `CCN1CCN(CCCCOc2ccccc2F)CC1`, which inhibition is on record?
Answer: Its inhibition is 47.3%.

Question: For `O=C(Nc1ccccc1Cl)c1ccc2nsnc2c1`, which inhibition is on record?
Answer: Its inhibition is -3.57%.

Question: For `CCOC(=O)/C(C#N)=C/c1ccc(N2CCCCC2)cc1`, which inhibition is on record?
Answer: The inhibition was -8.77%.

Question: For `Cc1cc([N+](=O)[O-])c(-c2ccc(/C=N/n3cnnc3)o2)cc1Cl`, which inhibition is on record?
Answer: The inhibition was 2.86%.

Question: With `O=C(CCC(=O)N1CCN(S(=O)(=O)c2ccccc2)CC1)NC1CCCc2ccccc21` (configuration not stated) as the compound, how does the inhibition read?
Answer: The inhibition was 1.14%.

Question: Which inhibition does the source give for `COc1cc2c(cc1O)C(SC)=NC(C)(C)C2` here?
Answer: The inhibition was 77.2% (active).

Question: Which inhibition does the source give for `Cc1cccc(NC(=S)Nc2ccc3cn[nH]c3c2)c1` here?
Answer: The inhibition was 5.93%.

Question: Which inhibition does the source give for `Cc1[nH]c2c(C(=O)N3CCCC(CCC(=O)NCc4ccccc4F)C3)cccc2c1C` (configuration not stated) here?
Answer: The inhibition was 3.43%.

Question: Which inhibition does the source give for `CC(C)C(NC(=O)C1CCC(C(C)(C)C)CC1)C(=O)NCCCN1CCCCC1` (configuration not stated) here?
Answer: Its inhibition is 4.42%.

Question: For `CCOc1ccc(-n2c(O)c(/C=N/Nc3nnc(C)c(=O)[nH]3)c3ccccc3c2=O)cc1`, which inhibition is on record?
Answer: Its inhibition is 3.53%.

Question: With `CN1CCN(C(=O)CCc2ncc(C(F)(F)F)cc2Cl)CC1` as the compound, how does the inhibition read?
Answer: Its inhibition is -6.47%.

Question: With `Cc1ccc(-c2csc3nnc(SCC(=O)NCc4ccco4)n23)cc1` as the compound, how does the inhibition read?
Answer: The inhibition was -1.56%.

Question: With `O=C(Cc1cccs1)N1CCCC(c2nc(-c3ccc(S(=O)(=O)N4CCCC4)cc3)no2)C1` (configuration not stated) as the compound, how does the inhibition read?
Answer: Its inhibition is 95.1% (active).

Question: Which inhibition does the source give for `N#Cc1ccc(CSc2nnc3ccccn23)cc1` here?
Answer: The inhibition was -3.72%.

Question: For `CN(C)c1ccc(/C=N/NC(=O)c2ccc(Cn3cc(Br)cn3)o2)cc1`, which inhibition is on record?
Answer: The inhibition was 3.04%.

Question: Which inhibition does the source give for `CCCn1c(C(O)c2cc(OC)ccc2OC)nc2ccccc21` (configuration not stated) here?
Answer: Its inhibition is 19%.

Question: For `Nc1cccc(-c2cc(-c3ccccc3)nc(-c3cccc(N)c3)n2)c1`, which inhibition is on record?
Answer: Its inhibition is 64% (active).

Question: With `O=C(N/N=C/c1ccc([N+](=O)[O-])cc1)c1c[nH]c2ccccc12` as the compound, how does the inhibition read?
Answer: The inhibition was 2.8%.

Question: For `CCOc1cccc(/C=N/N2C(=O)CSC2=S)c1O`, which inhibition is on record?
Answer: The inhibition was 2.44%.

Question: For `Cc1c(C(=O)Nc2ccccc2)sc2nc3n(c(=O)c12)CCCCC3`, which inhibition is on record?
Answer: Its inhibition is 61.8% (active).

Question: Which inhibition does the source give for `CC(=O)N(CN1C(=O)C2C3C=CC(C3)C2C1=O)c1cccc(Cl)c1` (configuration not stated) here?
Answer: Its inhibition is -6.29%.

Question: Which inhibition does the source give for `Cc1cc(C(F)F)n2nc(C(=O)Nc3ccc(S(=O)(=O)NC45CC6CC(CC(C6)C4)C5)cc3)nc2n1` here?
Answer: The inhibition was 99% (active).

Question: For `CCOC(=O)C1(CCOC)CCN(Cc2ccc(C(=O)OC)cc2)CC1`, which inhibition is on record?
Answer: The inhibition was 81.1% (active).

Question: Which inhibition does the source give for `COc1cc(CNc2ncn[nH]2)ccc1OCc1ccccc1C` here?
Answer: Its inhibition is -5.58%.

Question: With `CC1CCCN(Cc2nc3c(c(=O)n(C)c(=O)n3C)n2CC(=O)c2ccccc2)C1` (configuration not stated) as the compound, how does the inhibition read?
Answer: Its inhibition is 22.4%.

Question: With `O=C(c1ccccc1)N1CCN(C(=O)N2CCCCC2)CC1` as the compound, how does the inhibition read?
Answer: Its inhibition is 27.4%.

Question: For `CC(NC(=O)C(=O)N/N=C/c1ccc(Cl)cc1)c1ccccc1` (configuration not stated), which inhibition is on record?
Answer: Its inhibition is 5.89%.

— PubChem BioAssay AID1063 (University of Pittsburgh Molecular Library Screening Center, 2008)
